For 40 compounds, growth results are on record in PubChem BioAssay (NCI).

Compounds without any hit were thinned out: in the full panel of roughly 83,000, 20% have a hit.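 Negative percent growth values reflect cell death: -40 means 40% of the cells present at the start died, and -100 means all died.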 Activity calls are given as the source filed them.

The subject of the assay is ACHN renal. In words: NCI-60 one-dose screen, 48 h (100 = growth as untreated, 0 = no growth, -100 = all killed). Particulars: 10 µM unless noted. As for the experimental part: Growth inhibition of the ACHN human tumor cell line is measured as a screen for anti-cancer activity. Cells are grown in 96 well plates and exposed to the test compound for 48 hours. Compounds are tested at a single concentration, which is 10^-5 M for most compounds. The reported endpoint is percent growth (GI% or GIPRCNT), where numbers from 0 - 100% represent growth inhibition, and numbers from -100% - 0 represent cell death. For example, a value of 40 represents 60% growth inhibition. A value of 0 means no net growth occurred over the course of the experiment. A value of -40 indicates 40% of cells at the beginning of the experiment died by the end of the experiment. A value of -100 means all cells are dead at the end of the experiment.
NCI-60 Human Tumor Cell Lines Screen was performed using the standard one-dose NCI protocol, which is described in more detail at https://dtp.cancer.gov/discovery_development/nci-60/default.htm.
Compounds with GIPRCNT values below 10 were considered active. Activity score was based on GIPRCNT using the following formula: […]
Score is 0 for GIPRCNT values of 100 or above, 50 for GIPRCNT values of 0, and 100 for GIPRCNT values of -100.
For `COc1cc(C(=O)N2CCN(c3ccccc3)CC2)c2ccccc2n1`, the growth is 60.6% (inactive).

Take `Cn1c2ccccc2c2nnc(NCCCCO)nc21`: the growth is 87.2% (inactive).

As for `CC(C)(C)[Si](C)(C)OCC1OC(n2cnc3c(N)ncnc32)CC1OS(C)(=O)=O` (stereo not given), the growth is 114% (inactive).

As to `CCNc1ncnc2[nH]ncc12`, the growth was 98.2% (inactive).

`N#CC1(O)CCCCC1`: the growth is 106% (inactive).

Take `COc1nc(Nc2cccc(C(F)(F)F)c2)nc(OC)n1`: the growth was 110% (inactive).

As to `O=c1nc(Nc2cccc(Cl)c2)oc2cc(Cl)oc(=O)c12`, the growth was 81.3% (inactive).

Turning to `COc1ccc(C2CC(c3ccccc3)=Nc3ccccc3S2)cc1` (stereo not given), the growth is 103% (inactive).

For the compound `CC(=O)N(C)N=Nc1ccc(C)cc1`, the growth is 108% (inactive).

For the compound `Nc1ncnc(Nc2ccc(C(F)(F)F)cc2)n1`, the growth is 98.2% (inactive).

For the compound `CSc1nsc(N)n1`, the growth is 107% (inactive).

For `Cc1cc2c3ccc(C)[n+](C)c3ccc2n1C`, the growth is 79.4% (inactive).

Turning to `NCC(O)C(O)C(O)C(O)CO` (stereo not given), the growth is 105% (inactive).

Consider `CC(=O)OC/C(C)=C\CC(C)COC(C)=O` (stereo not given), for which the growth is 96.9% (inactive).

Take `CCC(=O)Oc1c(C)cc(O)c2ccccc12`: the growth is 77.5% (inactive).

With `CC1(C)OC2C(CO)OC(n3ccc(=O)[nH]c3=O)C2O1` (stereo not given), the growth was 104% (inactive).

In the case of `Cc1cc(Cl)cc(Cc2cc(Cl)cc(C)c2O)c1O`, the growth was 7.14% (active).

Take `S=c1nc(-c2ccccn2)c(-c2ccccn2)n[nH]1`: the growth is 109% (inactive).

For `O=S1(=O)c2ccccc2Oc2ccccc21`, the growth was 99.7% (inactive).

As for `NS(=O)(=O)c1cc(=O)[nH]c(=O)[nH]1`, the growth is 104% (inactive).

In the case of `O=C1NCC2CCCC1C2` (stereo not given), the growth was 111% (inactive).

`Cc1ccc[n+](CCC(N)=O)c1`: the growth was 105% (inactive).

With `Cc1ccc(N2C(=O)c3cccc4c(N)c(S(=O)(=O)O)cc(c34)C2=O)cc1`, the growth was 102% (inactive).

With `NC(=S)N/N=C/c1ccc(OC(=O)COc2ccc(Cl)cc2)cn1`, the growth was 12.5% (inactive).

Turning to `O=C(CCl)Nc1ccccc1SCc1cc(Cl)cc2c1OCOC2`, the growth was 85.5% (inactive).

On to `Clc1ccc(C(SCc2ccccc2)SCc2ccccc2)cc1`, for which the growth is 101% (inactive).

Consider `CCOC(=O)c1ccc(NC(=O)Nc2nccs2)cc1`, for which the growth was 9.97% (active).

Consider `COc1ccc2c(Cl)cc(NC(=O)Nc3c(C)cccc3C)nc2c1`, for which the growth was 41.9% (inactive).

Turning to `CCOC(=O)Nc1nccs1`, the growth is 104% (inactive).

Turning to `Cc1cc(C)cc(OCC(=O)O)c1`, the growth was 98.6% (inactive).

Take `Nc1nc2nnc(-c3ccccc3)c(-c3ccccc3)n2n1`: the growth was 98.1% (inactive).

On to `O=C1C=C(c2ccccc2)C(O)(c2ccccc2)C1` (stereo not given), for which the growth is 96% (inactive).

With `ClCc1cccc2c(CCl)cccc12`, the growth was 31.5% (inactive).

On to `CCC(C)c1c(N)n(S(=O)(=O)c2ccc(C)cc2)oc1=O` (stereo not given), for which the growth was 99.9% (inactive).

On to `Cc1ccc(N)c(S(=O)(=O)O)c1`, for which the growth was 102% (inactive).

As to `CC(C)C1CCC(C)C(O)C1` (stereo not given), the growth was 104% (inactive).

Take `O=[N+]([O-])c1ccc2[nH]c(=S)n(/C=C(/c3ccc(Cl)cc3Cl)S(=O)(=O)Cc3ccc(Cl)cc3Cl)c2c1`: the growth is 98.1% (inactive).

As to `CNc1ccccc1C(=O)N/N=C/C=C/c1ccccc1`, the growth is 58.2% (inactive).

With `OC(CBr)CCBr` (stereo not given), the growth was 100% (inactive).

For `Cc1ccc(C)c(CCO)c1`, the growth was 107% (inactive).
